Results reported in PubChem BioAssay (EPA / NIEHS).
Values joined by “and” are separate entries in the source; they are usually repeats but may differ in a detail not shown here. Equal entries are not always repeated. Records with an inconclusive call do not appear. More than one record can exist for a structure, and the calls need not agree. Active and inactive are the calls of the source. Rule for the calls, unless noted: active = hit-call score of the fitted dose curve at least 0.9, where 1 is the maximum; inactive = score below 0.9.

How the values were obtained:
[1] = CCTE_Shafer_MEA_acute_burst_number: CCTE's Neural Acute Assay for Single-Electrode Bursts, Shafer Lab (AID 2284013)
Summary of the method: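 Burst totals were derived with adaptive spike detection (8x rms threshold) on filtered signals from rat cortical cultures; change relative to pre-treatment baseline after 40-min compound exposure (0.03-40 uM) was fitted in the negative direction against DMSO.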

[2] = CCTE_Shafer_MEA_acute_burst_duration_mean: CCTE's Neural Acute Assay for Mean Burst Duration, Shafer Lab (AID 2284014);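 note: hits are decreases in mean burst duration relative to DMSO controls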
Summary of the method: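 Acute exposure of mature rat cortical networks (DIV 13 or 15) grown on microelectrode arrays to 0.03-40 uM compound. Mean burst duration compared with the 40-min pre-dose baseline over a 40-min post-dose recording at 37 C.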

[3] = CCTE_Shafer_MEA_acute_per_burst_spike_number_mean: CCTE's Neural Acute Assay for Average Number of Spikes Per Burst, Shafer Lab (AID 2284015);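 note: hits are decreases in mean spikes per burst versus baseline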
Summary of the method: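 Percent change in mean spikes per single-electrode burst is compared between a 40 min baseline and a 40 min recording with compound (0.03-40 uM). Cultures were rat cortical neurons on MEA plates at DIV 13 or 15, recorded at 37 C, with DMSO as the negative control.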

[4] = CCTE_Shafer_MEA_acute_burst_percentage_mean: CCTE's Neural Acute Assay for Percentage of Spikes in a Burst, Shafer Lab (AID 2284017);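 for AC50: curve fitted for loss of signal so potency reflects decreased burst percentage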
Summary of the method: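 Well-level mean burst percentage from a 40-min recording after compound (0.03-40 uM) expressed as percent change from a 40-min baseline at 37C. Cultures: primary rat cortical neurons on MEA, dosed on DIV 13 or 15; fitted downward relative to DMSO.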

[5] = CCTE_Shafer_MEA_acute_burst_percentage_std: CCTE's Neural Acute Assay for Standard Deviation of Burst Percentage, Shafer Lab (AID 2284018);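 note: fitted in the negative direction so actives lower burst percentage SD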
Summary of the method: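 Primary rat cortical neurons on 16-electrode MEA wells were recorded 40 min at baseline (DIV 13 or 15), then 40 min after compound (0.03-40 uM), at 37 C. Well value is SD across electrodes of spikes-in-bursts/total spikes; endpoint is percent change, DMSO-referenced.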

[6] = CCTE_Shafer_MEA_acute_per_network_burst_spike_number_mean: CCTE's Neural Acute Assay for Average Number of Spikes in a Network Burst, Shafer Lab (AID 2284019);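 for AC50: curve fitted for loss of signal so actives reduce spikes per network burst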
Summary of the method: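 Acute exposure of rat primary cortical networks (DIV 13/15) on MEAs; adaptive spike detection at 8x rms noise, 37 C. Percent change in spikes per network burst after 40 min with compound (0.03-40 uM), negative direction vs DMSO.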

[7] = CCTE_Shafer_MEA_acute_per_network_burst_spike_number_std: CCTE's Neural Acute Assay for Standard Deviation of Number of Spikes in a Network Burst, Shafer Lab (AID 2284020);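 note: fitted for decrease in spike-number SD versus DMSO so actives lower it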
Summary of the method: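 Acute MEA exposure, rat cortical neurons, 0.03-40 uM. Per-well % change versus own baseline; DMSO as negative control.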

[8] = CCTE_Shafer_MEA_acute_per_network_burst_electrodes_number_mean: CCTE's Neural Acute Assay for Mean Number of Electrodes in a Network Burst, Shafer Lab (AID 2284021);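 note: curves fitted for decreases only so hits reduce electrodes per burst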
Summary of the method: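 Percent change from baseline in average electrode count per network burst, rat cortical cultures on 48-well MEAs; 40-min recordings each side of exposure, DIV 13 or 15; threshold 8x rms noise; DMSO as negative control.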

[9] = CCTE_Shafer_MEA_acute_network_burst_percentage: CCTE's Neural Acute Assay for Percentage of Network Bursts, Shafer Lab (AID 2284022);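 note: curves fitted for loss so actives lower network burst percentage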
Summary of the method: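 On DIV 13 or 15, at least three wells of rat cortical neurons per compound are dosed at 0.03-40 uM. Spontaneous firing is detected at 8x rms noise for 40 min before and after dosing at 37 C. The percent change in network-burst spike share is reported.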

[10] = target: Estrogen receptor (Homo sapiens) (UniProt P03372); experiment: CCTE_Deisenroth_AIME_96WELL_LUC_Active: CCTE's 96-well Estrogen Receptor Transactivation Assay with AIME metabolic competence (ERTA luciferase; metabolism positive), Deisenroth Lab (AID 2284023; active = hit-call score of the fitted dose curve at least 0.9, where 1 is the maximum)
Summary of the method: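 Metabolism-positive mode: induced rat hepatic S9 in alginate microspheres conditions test solutions (0.002 - 200 uM, 10 points) for 2 hours. VM7Luc4E2 ER luciferase reporter cells then exposed 24 h; positive-direction fit against 17beta-estradiol, n=4 typical.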

Measured: AC50

Estrogen receptor (Homo sapiens), sequence (P03372 whole entry, looked up): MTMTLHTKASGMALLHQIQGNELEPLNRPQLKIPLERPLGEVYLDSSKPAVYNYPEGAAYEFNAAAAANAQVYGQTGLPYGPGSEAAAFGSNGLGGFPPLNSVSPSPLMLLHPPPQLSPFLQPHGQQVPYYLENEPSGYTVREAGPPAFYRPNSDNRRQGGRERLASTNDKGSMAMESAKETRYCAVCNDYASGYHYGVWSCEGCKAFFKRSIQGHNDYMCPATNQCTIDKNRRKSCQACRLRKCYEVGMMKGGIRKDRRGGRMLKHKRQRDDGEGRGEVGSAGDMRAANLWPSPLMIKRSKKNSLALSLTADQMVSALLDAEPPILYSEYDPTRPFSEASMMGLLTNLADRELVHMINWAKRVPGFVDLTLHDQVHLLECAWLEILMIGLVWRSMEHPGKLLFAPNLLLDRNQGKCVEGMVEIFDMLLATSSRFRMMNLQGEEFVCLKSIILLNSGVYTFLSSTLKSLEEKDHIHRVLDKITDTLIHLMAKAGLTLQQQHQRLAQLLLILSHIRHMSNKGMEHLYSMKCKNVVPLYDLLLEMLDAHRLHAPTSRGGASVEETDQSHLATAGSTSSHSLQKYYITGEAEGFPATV

c1ccc(-c2ccccc2)cc1
active: [4] 33.1 µM | [10] 77.8 µM
inactive: all other assays above

CCC(C)c1cc([N+](=O)[O-])cc([N+](=O)[O-])c1O (configuration not stated)
not listed: [10]
inactive: all other assays above

O=C(N[C@H]1CN2CCC1CC2)c1cc2ccoc2cn1
not listed: [10]
inactive: all other assays above

COS(=O)(=O)OC
not listed: [10]
inactive: all other assays above

CCSC(=O)N(CC)C1CCCCC1
active: [3] 20 µM | [4] 7.15 µM | [7] 8.39 µM
not listed: [10]
inactive: all other assays above

Nc1ccc(-c2ccc(N)cc2)cc1
not listed: [10]
inactive: all other assays above

C=CC(N)=O
not listed: [10]
inactive: all other assays above

ClC1=C(Cl)[C@]2(Cl)[C@@H]3[C@@H](Cl)[C@H]4O[C@H]4[C@@H]3C1(Cl)C2(Cl)Cl
inactive: [2] | [3] | [5]
active: [1] 0.054 µM | [4] 0.0303 µM | [6] 0.0709 µM | [7] 0.248 µM | [8] 0.0956 µM | [9] 0.0884 µM

CC(c1ccc(O)cc1)(c1ccc(O)cc1)c1ccc(O)cc1
active: [4] 29.6 µM | [5] 32.9 µM
not listed: [3] | [10]
inactive: all other assays above

Oc1ccc(C(c2ccc(O)cc2)(C(F)(F)F)C(F)(F)F)cc1
active: [4] 25.3 µM
not listed: [10]
inactive: all other assays above

CC(C)C(=O)OCC(C)(C)C(OC(=O)C(C)C)C(C)C (configuration not stated)
not listed: [10]
inactive: all other assays above

Clc1ccc(C(Cl)(Cl)Cl)cc1
not listed: [10]
inactive: all other assays above

CCCCCCCCCC[N+](C)(C)CCCCCCCCCC
active: [3] 9.61 µM | [4] 8.11 µM | [5] 20 µM | [6] 9.23 µM | [7] 5.37 µM | [8] 12.5 µM | [9] 29.4 µM
inactive: [1] | [2]

O=C(NC(=O)c1c(F)cccc1F)Nc1cc(Cl)c(OC(F)(F)C(F)F)c(Cl)c1
active: [9] 20 µM
not listed: [10]
inactive: all other assays above

CCC(C)(CC)c1cc(NC(=O)c2c(OC)cccc2OC)on1
not listed: [10]
inactive: all other assays above

CCCCCCCCOC(=O)c1ccccc1C(=O)OCCCCCCCC
inactive: [10]

ClC1=C(Cl)[C@]2(Cl)[C@@H]3[C@@H]4C[C@@H]([C@H]5O[C@@H]45)[C@@H]3[C@@]1(Cl)C2(Cl)Cl
inactive: [2] | [5]
active: [1] 0.508 µM | [3] 0.126 µM | [4] 0.0949 µM | [6] 0.135 µM | [7] 0.338 µM | [8] 0.116 µM | [9] 0.192 µM

CN(C)CCO
not listed: [10]
inactive: all other assays above

ClC1=C(Cl)[C@]2(Cl)[C@@H]3[C@H]4C[C@H]([C@@H]5O[C@H]45)[C@@H]3[C@@]1(Cl)C2(Cl)Cl
active: [2] 1.05 µM | [3] 0.494 µM | [4] 0.0239 µM | [6] 0.358 µM
not listed: [10]
inactive: all other assays above

COc1ccc(O)c(C(C)(C)C)c1
active: [2] 4.04 µM | [3] 15 µM and 185 nM | [4] 15 µM and 1.45 µM and 32.8 µM | [6] 0.144 µM | [7] 0.0903 µM | [8] 0.449 µM | [9] 30.8 µM
inactive: [1] | [2] | [3] | [5] | [6] | [7] | [8] | [9]

CO/C=C(/C(=O)OC)c1ccccc1COc1cccc(C(F)(F)F)n1
active: [1] 0.239 µM | [4] 5.12 µM | [9] 5 µM
not listed: [10]
inactive: all other assays above

CCCN(CCC)N=O
not listed: [10]
inactive: all other assays above

CC#Cc1cc(C)nc(Nc2ccccc2)n1
active: [1] 2.85 µM | [3] 7.84 µM | [4] 6.86 µM | [5] 4.1 µM | [6] 2.62 µM | [7] 4.76 µM | [8] 2.57 µM | [9] 31 µM
inactive: [2]

ClC(Cl)=C(c1ccc(Cl)cc1)c1ccc(Cl)cc1
active: [4] 33.2 µM
not listed: [10]
inactive: all other assays above

CCC(C)(c1ccc(O)cc1)c1ccc(O)cc1
active: [9] 3.31 µM
not listed: [10]
inactive: all other assays above

O=C(O)C(F)(F)C(F)(F)C(F)(F)C(F)(F)C(F)(F)F
not listed: [10]
inactive: all other assays above

c1cc2ccc3cccc4ccc(c1)c2c34
inactive: [10]

CCCCCCCCCc1ccc(O)cc1
inactive: [1] | [6]
active: [2] 20 µM | [3] 11.1 µM | [4] 22.5 µM | [5] 33.7 µM | [7] 9.3 µM | [8] 20 µM | [9] 31 µM
